Design in all cases: scale not given: direction of the effect not stated beside the values
Test [1] deals with Protein translocase subunit SecA (Escherichia coli (strain K12)) (UniProt P10408). In words: Assay to Identify E. coli SecA ATPase Inhibitors. It counts as functional. The settings on record: 30 µM.
Test [2] has as its target T1, Ubiquitin-activating enzyme e1, putative (Leishmania donovani (strain BPK282A1)) (UniProt E9BSI1).
T1 sequence (whole entry): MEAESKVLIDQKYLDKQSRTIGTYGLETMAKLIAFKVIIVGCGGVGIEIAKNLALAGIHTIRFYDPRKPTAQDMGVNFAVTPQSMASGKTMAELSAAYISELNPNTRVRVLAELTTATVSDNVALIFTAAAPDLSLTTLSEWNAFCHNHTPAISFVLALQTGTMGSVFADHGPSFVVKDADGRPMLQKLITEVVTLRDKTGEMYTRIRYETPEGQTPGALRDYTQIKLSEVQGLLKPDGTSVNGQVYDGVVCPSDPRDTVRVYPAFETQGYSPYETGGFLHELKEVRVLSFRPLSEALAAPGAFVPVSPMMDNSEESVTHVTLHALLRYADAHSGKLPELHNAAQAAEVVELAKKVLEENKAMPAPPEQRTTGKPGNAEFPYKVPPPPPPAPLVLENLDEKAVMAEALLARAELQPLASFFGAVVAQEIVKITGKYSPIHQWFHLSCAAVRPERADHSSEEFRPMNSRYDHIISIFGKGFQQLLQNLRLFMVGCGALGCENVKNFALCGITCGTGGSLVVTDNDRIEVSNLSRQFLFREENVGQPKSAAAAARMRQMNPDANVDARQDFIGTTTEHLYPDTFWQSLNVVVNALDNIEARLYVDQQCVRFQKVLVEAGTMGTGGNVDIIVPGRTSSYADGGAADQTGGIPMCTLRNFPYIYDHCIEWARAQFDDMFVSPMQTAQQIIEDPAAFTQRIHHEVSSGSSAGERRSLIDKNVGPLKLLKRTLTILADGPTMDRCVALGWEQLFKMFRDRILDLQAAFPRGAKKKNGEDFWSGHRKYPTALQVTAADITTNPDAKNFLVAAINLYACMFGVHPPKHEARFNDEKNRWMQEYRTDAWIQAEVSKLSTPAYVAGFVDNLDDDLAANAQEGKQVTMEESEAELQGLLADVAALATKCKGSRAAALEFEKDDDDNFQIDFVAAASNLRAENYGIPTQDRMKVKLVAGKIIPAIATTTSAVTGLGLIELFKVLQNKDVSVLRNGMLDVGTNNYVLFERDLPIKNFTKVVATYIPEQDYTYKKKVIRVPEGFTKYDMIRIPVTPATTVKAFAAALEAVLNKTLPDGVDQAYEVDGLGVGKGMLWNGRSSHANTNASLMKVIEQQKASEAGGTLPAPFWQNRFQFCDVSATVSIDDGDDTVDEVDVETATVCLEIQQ
In words: Leishmania donovani Ubiquitin Activating Enzyme (LdE1). It counts as functional. The following applies: 30 µM.

Test [3] deals with AMP-activated protein kinase, AMPK (Homo sapiens) (UniProt P54646+O43741+P54619+Q9UGJ0+Q9Y478+Q13131+Q9UGI9). In words: AMP-dependent Kinase enzyme assay. An in vitro enzyme assay that detects ADP turnover that is directly proportional to AMPK activity. This uses naive AMPK that is activated during the assay with MK-8722. The test is classed as functional. The settings on record: 30 µM.

Test [4] addresses Sialic acid-binding Ig-like lectin 9 (Homo sapiens) (UniProt Q9Y336). In words: Hs-Siglec9 ALPHAscreen SOP 20170721. The following applies: 10 µM. Background: Alpha assays give light when donor and acceptor beads are brought close together.
The next test relates to Trypanosoma cruzi. In words: Trypanosoma cruzi phosphomannomutase and mannose-1-phosphate guanylyltransferase assay. It counts as functional. The following applies: 10 µM.
The target in test [5] is T2, Arginase-2, mitochondrial (Homo sapiens) (UniProt P78540).
T2 sequence (whole entry): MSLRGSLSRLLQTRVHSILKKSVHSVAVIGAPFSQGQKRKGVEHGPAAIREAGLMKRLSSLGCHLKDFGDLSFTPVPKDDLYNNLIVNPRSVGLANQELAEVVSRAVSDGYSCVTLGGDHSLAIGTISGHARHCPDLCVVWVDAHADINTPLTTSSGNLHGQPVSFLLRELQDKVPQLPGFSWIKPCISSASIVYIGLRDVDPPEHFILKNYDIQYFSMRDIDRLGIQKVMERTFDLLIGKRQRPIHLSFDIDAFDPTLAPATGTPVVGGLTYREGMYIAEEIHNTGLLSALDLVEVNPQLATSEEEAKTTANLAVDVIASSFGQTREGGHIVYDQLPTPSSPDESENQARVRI
In words: in vitro enzyme assay to detect the production of urea directly proportional to the activity of Arginase II. Also: in the data most compounds retested in dose-response had high values. It counts as functional. The settings on record: 33.3 µM.

For test [6], the target named is T3, Proteasome subunit beta (Trypanosoma cruzi) (UniProt O96673).
T3 sequence (whole entry): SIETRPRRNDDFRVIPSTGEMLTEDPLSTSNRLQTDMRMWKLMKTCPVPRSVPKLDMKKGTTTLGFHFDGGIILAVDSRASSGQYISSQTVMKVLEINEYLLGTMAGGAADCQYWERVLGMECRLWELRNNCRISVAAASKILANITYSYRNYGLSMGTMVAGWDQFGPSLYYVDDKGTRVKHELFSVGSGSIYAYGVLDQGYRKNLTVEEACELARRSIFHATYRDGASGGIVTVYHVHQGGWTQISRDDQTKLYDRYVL
In words: Trypanosoma cruzi proteasome chymotrypsin-like activity (TcProtChymo) assay. Also: in the data most compounds retested in dose-response had high values. It counts as functional. The following applies: 9.37 µM.

A further test is filed under the species Homo sapiens. In words: To identify inhibition of the IFN signalling (Jak-Stat) pathway via expression of an eGFP reporter gene under the control of an IFN-stimulated response element (ISRE) containing MxA promoter. The following applies: 30 µM. It counts as functional. On the technique in general: In a reporter assay the amount or activity of a reporter protein is the signal.

Test [7] deals with T4, Tyrosyl-tRNA synthetase, putative (Trypanosoma cruzi (strain CL Brener)) (UniProt Q4DSP6).
T4 sequence (whole entry): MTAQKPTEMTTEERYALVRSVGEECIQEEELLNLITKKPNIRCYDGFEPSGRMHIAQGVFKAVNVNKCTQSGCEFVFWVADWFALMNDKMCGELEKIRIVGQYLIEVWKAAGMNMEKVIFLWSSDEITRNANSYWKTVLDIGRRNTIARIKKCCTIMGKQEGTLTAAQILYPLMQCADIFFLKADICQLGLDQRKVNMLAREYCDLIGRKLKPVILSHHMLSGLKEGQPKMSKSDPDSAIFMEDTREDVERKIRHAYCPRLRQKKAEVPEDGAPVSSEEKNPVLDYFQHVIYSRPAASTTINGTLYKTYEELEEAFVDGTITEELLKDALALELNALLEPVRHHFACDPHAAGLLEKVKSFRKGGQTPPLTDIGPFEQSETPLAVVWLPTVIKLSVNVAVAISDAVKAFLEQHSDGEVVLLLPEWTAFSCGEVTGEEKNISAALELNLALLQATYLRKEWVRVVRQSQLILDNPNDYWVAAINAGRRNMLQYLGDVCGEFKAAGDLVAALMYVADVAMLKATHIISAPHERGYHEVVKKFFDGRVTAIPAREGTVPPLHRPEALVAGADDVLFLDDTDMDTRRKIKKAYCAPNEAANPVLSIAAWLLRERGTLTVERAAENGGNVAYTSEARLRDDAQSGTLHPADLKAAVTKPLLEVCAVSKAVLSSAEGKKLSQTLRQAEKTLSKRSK
In words: Trypanosoma cruzi tyrosyl tRNA synthetase (TcYRS) _High Tyrosine SOP. Also: in the data most compounds retested in dose-response had high values. The test is classed as functional. The following applies: 30 µM.

The target of test [8] is T4, Tyrosyl-tRNA synthetase, putative (Trypanosoma cruzi (strain CL Brener)). In words: Trypanosoma cruzi tyrosyl tRNA synthetase (TcYRS) SOP. It counts as functional. The following applies: 30 µM.
Test [9] has as its target Chromo domain-containing protein 1 (Saccharomyces cerevisiae (strain ATCC 204508 / S288c) (Baker's yeast)) (UniProt P32657). In words: ScCHD-1 Enzyme Inhibition Assay. Also: in the data most compounds retested in dose-response had high values. The test is classed as functional. The settings on record: 30 µM.

This passage reports Percent Effect results from ChEMBL document CHEMBL3988442, “University of Dundee, Small-Polar-MMV Screening Library” (2021).

For some of these results: Results with a measured potency or affinity are listed apart.

Sequence of Protein translocase subunit SecA (Escherichia coli (strain K12)) (P10408 whole entry): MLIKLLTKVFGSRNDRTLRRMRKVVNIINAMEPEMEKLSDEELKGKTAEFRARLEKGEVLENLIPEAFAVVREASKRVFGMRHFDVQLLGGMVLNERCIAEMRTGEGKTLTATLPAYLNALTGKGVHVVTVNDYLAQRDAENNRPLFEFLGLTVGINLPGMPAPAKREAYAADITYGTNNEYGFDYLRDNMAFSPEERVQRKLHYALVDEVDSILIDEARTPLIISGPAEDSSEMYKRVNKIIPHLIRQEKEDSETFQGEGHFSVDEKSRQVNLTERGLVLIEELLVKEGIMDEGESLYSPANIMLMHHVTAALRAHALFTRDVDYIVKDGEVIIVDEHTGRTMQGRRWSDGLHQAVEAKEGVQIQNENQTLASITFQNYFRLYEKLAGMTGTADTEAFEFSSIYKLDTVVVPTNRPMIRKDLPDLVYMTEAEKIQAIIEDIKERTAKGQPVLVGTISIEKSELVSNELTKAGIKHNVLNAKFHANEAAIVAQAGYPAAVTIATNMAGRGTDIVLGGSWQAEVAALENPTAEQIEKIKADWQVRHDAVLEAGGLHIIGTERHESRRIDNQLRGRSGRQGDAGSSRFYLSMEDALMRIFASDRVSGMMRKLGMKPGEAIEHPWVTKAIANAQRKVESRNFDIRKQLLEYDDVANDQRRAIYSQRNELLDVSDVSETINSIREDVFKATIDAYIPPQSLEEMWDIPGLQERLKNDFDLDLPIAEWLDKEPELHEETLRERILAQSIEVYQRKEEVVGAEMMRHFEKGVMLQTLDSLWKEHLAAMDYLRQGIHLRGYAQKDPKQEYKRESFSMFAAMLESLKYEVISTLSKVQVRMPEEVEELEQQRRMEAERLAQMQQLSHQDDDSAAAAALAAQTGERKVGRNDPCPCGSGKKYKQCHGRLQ
Sequence of Chromo domain-containing protein 1 (Saccharomyces cerevisiae (strain ATCC 204508 / S288c) (Baker's yeast)) (P32657 whole entry, the tested form may be a part): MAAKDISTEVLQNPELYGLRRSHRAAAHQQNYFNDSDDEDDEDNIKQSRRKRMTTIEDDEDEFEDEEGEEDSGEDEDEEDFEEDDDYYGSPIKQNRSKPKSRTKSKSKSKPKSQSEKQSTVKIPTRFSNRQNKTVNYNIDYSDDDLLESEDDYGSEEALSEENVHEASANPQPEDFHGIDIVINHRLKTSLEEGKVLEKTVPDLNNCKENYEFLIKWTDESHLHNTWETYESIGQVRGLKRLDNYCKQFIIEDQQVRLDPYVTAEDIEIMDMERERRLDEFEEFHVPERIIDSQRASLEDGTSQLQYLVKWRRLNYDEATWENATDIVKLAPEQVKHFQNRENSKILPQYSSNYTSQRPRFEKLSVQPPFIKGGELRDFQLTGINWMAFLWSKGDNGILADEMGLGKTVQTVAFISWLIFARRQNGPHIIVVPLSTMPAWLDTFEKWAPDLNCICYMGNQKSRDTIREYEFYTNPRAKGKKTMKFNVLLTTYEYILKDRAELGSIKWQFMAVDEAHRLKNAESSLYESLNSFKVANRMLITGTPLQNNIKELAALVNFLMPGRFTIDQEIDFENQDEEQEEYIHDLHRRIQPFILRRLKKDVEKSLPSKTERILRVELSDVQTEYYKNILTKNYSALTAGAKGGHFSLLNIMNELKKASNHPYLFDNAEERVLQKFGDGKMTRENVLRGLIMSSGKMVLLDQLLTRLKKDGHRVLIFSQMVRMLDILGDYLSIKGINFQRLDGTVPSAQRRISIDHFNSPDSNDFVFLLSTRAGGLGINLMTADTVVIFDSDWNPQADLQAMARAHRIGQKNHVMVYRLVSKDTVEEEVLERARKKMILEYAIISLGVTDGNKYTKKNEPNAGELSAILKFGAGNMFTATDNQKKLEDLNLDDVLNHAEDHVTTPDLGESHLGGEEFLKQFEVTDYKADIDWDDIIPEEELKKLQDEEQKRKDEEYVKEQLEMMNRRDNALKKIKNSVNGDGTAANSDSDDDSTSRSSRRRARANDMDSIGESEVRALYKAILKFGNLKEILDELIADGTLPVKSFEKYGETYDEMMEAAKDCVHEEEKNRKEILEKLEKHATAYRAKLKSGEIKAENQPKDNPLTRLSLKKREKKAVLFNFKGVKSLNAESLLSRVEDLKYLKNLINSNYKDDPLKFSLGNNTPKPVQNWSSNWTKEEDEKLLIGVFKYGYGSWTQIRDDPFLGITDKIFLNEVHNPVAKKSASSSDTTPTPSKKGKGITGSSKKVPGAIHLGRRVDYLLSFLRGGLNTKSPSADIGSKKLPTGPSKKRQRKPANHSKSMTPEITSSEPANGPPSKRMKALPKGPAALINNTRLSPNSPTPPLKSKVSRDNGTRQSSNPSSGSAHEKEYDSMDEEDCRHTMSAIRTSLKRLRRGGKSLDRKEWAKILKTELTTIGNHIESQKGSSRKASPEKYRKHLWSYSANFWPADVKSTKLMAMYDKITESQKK
Sequence of Sialic acid-binding Ig-like lectin 9 (Homo sapiens) (Q9Y336 whole entry): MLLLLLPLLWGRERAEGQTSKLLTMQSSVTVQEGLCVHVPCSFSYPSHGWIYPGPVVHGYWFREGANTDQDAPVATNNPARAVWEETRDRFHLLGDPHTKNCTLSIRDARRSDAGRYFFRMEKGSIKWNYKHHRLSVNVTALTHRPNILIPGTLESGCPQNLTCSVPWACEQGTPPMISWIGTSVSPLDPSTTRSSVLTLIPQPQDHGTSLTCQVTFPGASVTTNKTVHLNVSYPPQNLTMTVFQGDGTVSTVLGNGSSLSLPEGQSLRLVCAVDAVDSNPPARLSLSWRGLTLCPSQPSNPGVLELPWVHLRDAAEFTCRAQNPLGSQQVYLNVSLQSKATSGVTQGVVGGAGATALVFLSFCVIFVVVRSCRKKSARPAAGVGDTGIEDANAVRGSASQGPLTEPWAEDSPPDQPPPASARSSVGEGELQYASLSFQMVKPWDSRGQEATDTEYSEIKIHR

For the compound `COc1ccccc1OCC(=O)NCC(O)(c1ccccc1)C1CC1` (stereo unspecified), the Percent Effect is -4.08% in [1]; 13.7% in test [2]; -8.54% in test [3]; 17% in [4]; 2.74% in the test with Trypanosoma cruzi; 0.909% in test [5]. The Percent Effect in test [6] was 14%; in the test listed under Homo sapiens, 7.48%; in test [7], 8.6%; in [8], 15%; in test [9], -5.98%.
In the case of `Cc1nc(CN(C)C2CCN(CC3CCCCC3)C2)no1` (stereo unspecified), the Percent Effect is -3.09% in [1]; 18.9% in test [2]; -8.63% in [3]; 1.46% in test [4]; 4.55% in the test on Trypanosoma cruzi; -7.95% in test [5]. Besides, the Percent Effect in test [6] is 8.8%; in the test listed under Homo sapiens, 10.1%; in test [7], 5.94%; in test [8], 23.2%; in test [9] it was -8.81%.
For the compound `CCN(CC)C(=O)c1cc(C2CCCN2C)ccn1` (stereo unspecified), the Percent Effect is -5.39% in [1]; 23% in test [2]; -2.48% in [3]; -2.94% in test [4]; 0.988% with Trypanosoma cruzi; -2.55% in [5]. In addition, the Percent Effect is 15.4% in [6]; -5.61% in the test filed under Homo sapiens; 5.38% in [7]; 11.7% in [8]; -12.8% in [9].
As for `COC1CCN(C(=O)c2c(Cl)c3ccccc3n2C)CC1`, the Percent Effect in test [1] was -5.47%; in [2], 5.33%; in [3], 0.805%; in [4], 8.11%; in the test with Trypanosoma cruzi, 3.41%; in [5] it was 5.21%. The Percent Effect is 16.2% in test [6]; -7.49% in the test filed under Homo sapiens; 3.83% in test [7]; 11.1% in test [8]; -5% in test [9].
As to `CC(=O)N1CCN(Cn2nc(-c3ccc(F)cc3)oc2=O)CC1`, the Percent Effect in test [1] was -3.09%; in [2], 23.4%; in test [3] it was -4.67%; in [4], -7.73%; with Trypanosoma cruzi, -2.25%; in test [5], 0.712%. Also, the Percent Effect in test [6] is 8.11%; in the test listed under Homo sapiens, 15%; in test [7], 9.71%; in test [8], 21.9%; in test [9], -10.3%.
For `Cc1cccc(OCCC(=O)NCC(C)(C)C(N)=O)c1`, the Percent Effect in test [1] is -3.42%; in [2], 10.5%; in [3] it was 1.54%; in test [4], 16.5%; in the test with Trypanosoma cruzi, 1.13%; in test [5] it was 2.68%. Also, the Percent Effect in test [6] was 8.19%; in the test listed under Homo sapiens, -23.5%; in test [7], 4.41%; in [8] it was -41.5%; in test [9], -10.8%.
Consider `CCc1ccccc1-n1cc(O)c(C(=O)N2CCCCC2)n1`, for which the Percent Effect in test [1] is -2.01%; in test [2], -29.7%; in test [3] it was 5.9%; in test [4], -1.13%; in the test with Trypanosoma cruzi, -4.36%; in test [5], 0.185%. Further, the Percent Effect was 4.85% in [6]; 20.6% in the test listed under Homo sapiens; -23.8% in [7]; -45.1% in [8]; 2% in [9].
In the case of `Cc1cc(C2CCCN(CCc3ccccn3)C2)n[nH]1` (stereo unspecified), the Percent Effect in test [1] was -4.83%; in [2], 2.53%; in test [3], -4%; in [4], 3.7%; with Trypanosoma cruzi, 9.73%; in test [5] it was 1.14%. The Percent Effect is -1.23% in [6]; -3.32% in the test listed under Homo sapiens; -7.39% in [7]; 11.4% in test [8]; -2.02% in test [9].
`CC(C)c1nc(C2CCCN2C(=O)c2ccc(N(C)C)nn2)no1` (stereo unspecified): the Percent Effect in test [1] was -0.476%; in test [2], 16.2%; in test [3], -4.5%; in test [4] it was -2.95%; in the test with Trypanosoma cruzi, 0.0929%; in test [5], -4.25%. Moreover, the Percent Effect was 6.1% in test [6]; 24.1% in the test filed under Homo sapiens; 3.96% in test [7]; 15.8% in test [8]; -5.4% in test [9].
In the case of `COCC1CN(Cc2ccc(C)o2)Cc2ncn(CC3CC3)c21` (stereo unspecified), the Percent Effect in test [1] is 0.368%; in [2] it was 5.2%; in test [3], -2.46%; in test [4], 5.95%; with Trypanosoma cruzi it was 6.79%; in [5], -6.9%. Also, the Percent Effect in test [6] was 3.99%; in the test filed under Homo sapiens, -10.6%; in [7], 1.07%; in test [8], 1.24%; in test [9], -7.38%.
As to `CNC(=O)[C@H]1CO[C@H]2CCN(Cc3ccc4ccccc4n3)C[C@H]2C1`, the Percent Effect was -4.79% in [1]; 8.11% in test [2]; 7.95% in test [3]; -3.25% in test [4]; -3.62% in the test on Trypanosoma cruzi; 9.87% in [5]. Also, the Percent Effect in test [6] is 18.8%; in the test filed under Homo sapiens it was -14.1%; in test [7], 2.16%; in [8], 15.4%; in test [9] it was 1.01%.
